Measurements: PubChem BioAssay (EPA / NIEHS)
Several values for one entry are separate records, joined by “and”; a condition that tells them apart may be missing. Equal values may be shown once. Some compounds were tested as several samples or in several runs, with calls that do not always agree. Activity calls are given as the source filed them. Rule for the calls: active = hit-call score of the fitted dose curve at least 0.9, where 1 is the maximum; inactive = score below 0.9.

Legend:
[1] = ATG_E_Box_CIS: Attagene CIS-FACTORIAL HepG2 Assay for human Enhancer Box (E-box) (AID 2282936); conditions: HepG2 E-box cis-reporter transcription, actives raise or lower the signal
How it was run: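 Multiplexed CIS reporter system in transiently transfected HepG2 cells measures native transcription factor activity. Reporter RNA after 24 h exposure is profiled by RT-PCR-capillary electrophoresis.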

[2] = ATG_M_61_CIS: Attagene CIS-FACTORIAL HepG2 Assay for M61 Transcription Factor (Internal Marker) (AID 2282937); conditions: HepG2 Attagene CIS-FACTORIAL M61 internal marker reporter; actives raise or lower the signal
How it was run: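 Using transiently transfected HepG2 liver cells, reporter transcript levels were assessed 24 h post-dosing by RT-PCR and capillary electrophoresis. Changes in either direction were fitted relative to DMSO controls.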

[3] = ATG_EGR_CIS: Attagene CIS-FACTORIAL HepG2 Assay for human Early Growth Response 1 (EGR1) (AID 2282938); conditions: HepG2 Attagene CIS-FACTORIAL EGR reporter mRNA; actives raise or lower the signal
How it was run: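 Fluorescent capillary-electrophoresis signal of reporter cDNA fragments serves as read-out. HepG2 cells bear transiently transfected cis-promoter reporter units and are exposed 24 h; gain- or loss-of-signal is fitted against DMSO.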

[4] = ATG_M_19_CIS: Attagene CIS-FACTORIAL HepG2 Assay for M19 Transcription Factor (Internal Marker) (AID 2282939); conditions: HepG2 Attagene CIS-FACTORIAL M19 internal marker reporter; actives raise or lower the signal
How it was run: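 Transfect HepG2 with MRTU reporter library → dose chemical, 24 h → isolate total RNA, reverse-transcribe with oligo(dT) → PCR, 6-FAM label, HpaI cut (2 h, 37 C) → capillary electrophoresis. Bidirectional fit vs DMSO.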

[5] = ATG_Ets_CIS: Attagene CIS-FACTORIAL HepG2 Assay for human Erythroblast Transformation Specific (ETS) (AID 2282941); conditions: HepG2 ETS cis-reporter transcription, actives raise or lower the signal
How it was run: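 Human HepG2 hepatoma cells were transiently transfected with promoter-driven reporter constructs and treated for 24 hours. Reporter transcripts were quantified by RT-PCR with fluorescent primer extension; bidirectional curve fitting used DMSO as reference.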

[6] = molecular target: Hepatocyte nuclear factor 3-beta (Homo sapiens) (UniProt Q9Y261); test: ATG_FoxA2_CIS: Attagene CIS-FACTORIAL HepG2 Assay for human Forkhead box A2 (FOXA2) (AID 2282942); conditions: HepG2 cis-reporter transcription factor activity, 24 h; actives raise or lower the signal
Sequence of Hepatocyte nuclear factor 3-beta (Homo sapiens) (Q9Y261 whole entry, looked up, the tested form may be a part): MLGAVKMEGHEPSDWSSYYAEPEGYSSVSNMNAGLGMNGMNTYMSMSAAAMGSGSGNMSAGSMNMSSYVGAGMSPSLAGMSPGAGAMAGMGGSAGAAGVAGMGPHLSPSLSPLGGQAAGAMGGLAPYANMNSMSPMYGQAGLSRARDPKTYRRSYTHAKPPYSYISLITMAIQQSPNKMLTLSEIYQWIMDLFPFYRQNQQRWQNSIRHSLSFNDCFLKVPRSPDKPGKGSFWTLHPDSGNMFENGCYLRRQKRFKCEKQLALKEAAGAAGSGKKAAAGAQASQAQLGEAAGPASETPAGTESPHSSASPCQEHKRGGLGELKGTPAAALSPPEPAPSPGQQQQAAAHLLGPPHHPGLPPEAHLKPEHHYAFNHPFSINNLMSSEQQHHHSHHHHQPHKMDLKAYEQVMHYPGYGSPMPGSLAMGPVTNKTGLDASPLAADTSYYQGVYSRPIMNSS
How it was run: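 Fluorescence signal of reporter cDNA fragments, separated by capillary electrophoresis, reflects endogenous transcription factor activity in transfected HepG2 after 24 h. Both increases and decreases fitted against DMSO.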

[7] = ATG_FoxO_CIS: Attagene CIS-FACTORIAL HepG2 Assay for human Forkhead box O (FoxO) (AID 2282943); conditions: HepG2 Attagene cis-reporter, FoxO element, mRNA; actives raise or lower the signal
How it was run: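 HepG2 cells transiently transfected with cis-promoter-driven multiple reporter transcription units; 24 h after chemical dosing, reporter mRNA quantified by RT-PCR, fluorescent primer extension, HpaI digestion and capillary electrophoresis. Bidirectional fitting versus DMSO baseline.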

[8] = ATG_GATA_CIS: Attagene CIS-FACTORIAL HepG2 Assay for human GATA Binding Protein (AID 2282944); conditions: HepG2 GATA cis-element reporter, Attagene multiplex mRNA; actives raise or lower the signal
How it was run: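 Transient MRTU transfection, HepG2, 24 h compound exposure. Total RNA → oligo(dT) RT → PCR → 6-FAM primer extension → HpaI cut → CE. Bidirectional fit vs DMSO.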

[9] = ATG_GLI_CIS: Attagene CIS-FACTORIAL HepG2 Assay for human Zinc Finger Protein GLI1 (AID 2282945); conditions: HepG2, Attagene cis-factorial reporter mRNA, GLI element; actives raise or lower the signal
How it was run: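 HepG2 cells transiently transfected with cis-promoter multiplexed reporter units report endogenous transcription factor activity. After 24 h chemical exposure, reporter mRNA was quantified by RT-PCR, 6-FAM labelling, HpaI digestion and capillary electrophoresis, with bidirectional fitting against DMSO.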

[10] = molecular target: Bile acid receptor (Homo sapiens) (UniProt Q96RI1); test: ATG_IR1_CIS: Attagene CIS-FACTORIAL HepG2 Assay for human Nuclear Receptor Subfamily 1 Group H Member 4 (NR1H4), IR1 submotif (AID 2282946); conditions: IR1 reporter transcription, actives raise or lower the signal
Sequence of Bile acid receptor (Homo sapiens) (Q96RI1 whole entry, looked up): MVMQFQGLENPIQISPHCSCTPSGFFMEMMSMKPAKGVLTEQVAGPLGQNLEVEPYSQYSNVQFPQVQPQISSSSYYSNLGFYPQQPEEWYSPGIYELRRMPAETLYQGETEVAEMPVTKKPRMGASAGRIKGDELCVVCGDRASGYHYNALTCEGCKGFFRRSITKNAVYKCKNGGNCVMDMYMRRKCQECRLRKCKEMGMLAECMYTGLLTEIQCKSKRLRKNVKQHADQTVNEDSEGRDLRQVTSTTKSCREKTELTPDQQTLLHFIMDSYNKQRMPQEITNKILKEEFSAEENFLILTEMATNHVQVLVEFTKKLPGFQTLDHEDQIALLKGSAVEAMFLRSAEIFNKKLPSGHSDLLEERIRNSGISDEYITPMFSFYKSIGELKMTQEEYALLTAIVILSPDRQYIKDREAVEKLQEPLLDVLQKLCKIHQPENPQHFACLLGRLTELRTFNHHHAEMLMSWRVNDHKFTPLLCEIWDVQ
How it was run: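 Transient MRTU transfection, HepG2; 24 h dosing; RNA → RT-PCR → 6-FAM primer extension → HpaI digest → capillary electrophoresis fluorescence. Gain/loss of signal fitted relative to DMSO.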

[11] = ATG_M_32_CIS: Attagene CIS-FACTORIAL HepG2 Assay for M32 Transcription Factor (Internal Marker) (AID 2282949); conditions: HepG2 Attagene cis-factorial M32 reporter, mRNA; actives raise or lower the signal;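 note: background control marker of the multiplexed CIS panel rather than a real target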
How it was run: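 Fluorescent capillary electrophoresis peaks of HpaI-digested, FAM-labelled RT-PCR reporter products give the signal. Source: transiently transfected human liver HepG2 cells, 24 h after chemical dosing; bidirectional fitting against DMSO.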

[12] = ATG_M_06_CIS: Attagene CIS-FACTORIAL HepG2 Assay for M06 Transcription Factor (Internal Marker) (AID 2282950); conditions: HepG2 Attagene CIS-FACTORIAL M06 internal marker reporter; actives raise or lower the signal
How it was run: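 Read-out is fluorescence of labelled reporter cDNA fragments resolved by capillary electrophoresis after RT-PCR. Cells: HepG2 carrying transfected cis-promoter reporter units, treated 24 h. Gain or loss of signal fitted relative to DMSO.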

[13] = molecular target: Hypoxia-inducible factor 1-alpha (Homo sapiens) (UniProt Q16665); test: ATG_HIF1a_CIS: Attagene CIS-FACTORIAL HepG2 Assay for human Hypoxia Inducible Factor 1 (HIF1A) (AID 2282951); conditions: HepG2 Attagene cis-factorial HIF1a reporter transcription; actives raise or lower the signal
Sequence of Hypoxia-inducible factor 1-alpha (Homo sapiens) (Q16665 whole entry, looked up): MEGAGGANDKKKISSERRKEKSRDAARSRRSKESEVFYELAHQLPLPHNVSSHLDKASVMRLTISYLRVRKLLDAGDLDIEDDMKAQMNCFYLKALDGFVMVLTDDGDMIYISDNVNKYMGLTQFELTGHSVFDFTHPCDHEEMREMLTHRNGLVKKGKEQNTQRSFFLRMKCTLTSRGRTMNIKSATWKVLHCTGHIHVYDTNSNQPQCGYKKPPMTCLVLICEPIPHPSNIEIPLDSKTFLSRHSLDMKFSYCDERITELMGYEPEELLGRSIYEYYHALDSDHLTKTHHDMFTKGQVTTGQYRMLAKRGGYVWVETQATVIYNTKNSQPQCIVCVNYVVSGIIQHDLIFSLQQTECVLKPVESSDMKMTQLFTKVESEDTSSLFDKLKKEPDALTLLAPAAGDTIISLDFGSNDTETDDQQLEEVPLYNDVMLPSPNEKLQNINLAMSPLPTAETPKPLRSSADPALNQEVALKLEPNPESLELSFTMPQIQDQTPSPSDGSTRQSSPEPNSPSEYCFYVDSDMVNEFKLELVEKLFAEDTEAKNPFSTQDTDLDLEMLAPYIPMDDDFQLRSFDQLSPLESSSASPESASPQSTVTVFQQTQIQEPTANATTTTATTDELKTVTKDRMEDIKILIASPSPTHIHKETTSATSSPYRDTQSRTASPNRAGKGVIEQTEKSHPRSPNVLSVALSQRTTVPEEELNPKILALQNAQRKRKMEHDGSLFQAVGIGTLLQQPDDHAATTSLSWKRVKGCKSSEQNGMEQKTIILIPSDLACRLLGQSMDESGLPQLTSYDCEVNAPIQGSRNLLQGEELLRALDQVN
How it was run: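 Endogenous-TF cis reporter readout, human HepG2 cells, 24 h incubation; mRNA detected via RT-PCR and capillary electrophoresis fluorescence; DMSO-normalised bidirectional fitting.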

[14] = molecular target: Hepatocyte nuclear factor 6 (Homo sapiens) (UniProt Q9UBC0); test: ATG_HNF6_CIS: Attagene CIS-FACTORIAL HepG2 Assay for human Hepatocyte Nuclear Factor 6 (HNF6) (AID 2282952); conditions: HepG2 Attagene cis-factorial HNF6 reporter transcription; actives raise or lower the signal
Sequence of Hepatocyte nuclear factor 6 (Homo sapiens) (Q9UBC0 whole entry, looked up): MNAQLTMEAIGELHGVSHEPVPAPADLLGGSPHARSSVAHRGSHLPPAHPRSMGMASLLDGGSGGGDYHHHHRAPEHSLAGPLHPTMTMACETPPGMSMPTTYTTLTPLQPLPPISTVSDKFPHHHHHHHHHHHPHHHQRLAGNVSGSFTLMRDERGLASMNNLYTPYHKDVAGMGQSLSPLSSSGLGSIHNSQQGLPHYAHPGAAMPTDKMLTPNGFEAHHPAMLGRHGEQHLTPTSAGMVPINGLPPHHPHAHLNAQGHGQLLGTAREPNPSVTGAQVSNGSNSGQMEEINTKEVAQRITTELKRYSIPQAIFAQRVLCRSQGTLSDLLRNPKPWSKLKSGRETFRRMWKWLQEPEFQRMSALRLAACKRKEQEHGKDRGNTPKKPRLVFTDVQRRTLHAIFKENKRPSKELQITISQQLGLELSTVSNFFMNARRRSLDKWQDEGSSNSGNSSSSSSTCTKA
How it was run: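 Multiplexed mRNA reporter assay in transfected HepG2; 24 h dosing; RT-PCR plus capillary electrophoresis fluorescence; DMSO-referenced bidirectional curve fitting.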

[15] = ATG_PBREM_CIS: Attagene CIS-FACTORIAL HepG2 Assay for human Phenobarbital-responsive Enhancer Module (PBREM) (AID 2282955); conditions: HepG2 PBREM cis-reporter, Attagene multiplexed transcription; actives raise or lower the signal
How it was run: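 Readout: reporter mRNA, fluorescent RT-PCR fragments separated by capillary electrophoresis. System: HepG2 transiently transfected with cis-regulated reporter units. Exposure: 24 h. Analysis: bidirectional, DMSO baseline.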

[16] = ATG_ERE_CIS: Attagene CIS-FACTORIAL HepG2 Assay for Estrogen Response Element (ERE) (AID 2282940); conditions: HepG2 ERE cis-reporter, Attagene RNA transcript; actives raise or lower the signal
How it was run: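 Transient MRTU transfection of human HepG2; cis-element promoters; 24 h dosing; total RNA → RT (oligo dT) → PCR → 6-FAM primer extension → HpaI digest → CE fluorescence. Bidirectional fit, DMSO baseline.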

[17] = ATG_GRE_CIS: Attagene CIS-FACTORIAL HepG2 Assay for human Glucocorticoid Response Elements (GRE) (AID 2282947); conditions: HepG2 GRE cis-reporter, Attagene multiplex mRNA; actives raise or lower the signal
How it was run: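 Following 24 h chemical exposure of transiently transfected HepG2 cells, total RNA was reverse-transcribed and reporter cDNA amplified, fluorescently labelled and sized by capillary electrophoresis. Signal gain or loss was fitted relative to DMSO vehicle.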

[18] = ATG_ISRE_CIS: Attagene CIS-FACTORIAL HepG2 Assay for human Interferon Regulatory Factor 1 (IRF1) binding to an Interferon-Stimulated Response Element (ISRE) (AID 2282948); conditions: HepG2 ISRE cis-reporter (Attagene), mRNA transcription readout; actives raise or lower the signal
How it was run: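 Cell-based cis-reporter assay; HepG2; 24 h exposure; reporter mRNA by RT-PCR plus capillary electrophoresis fluorescence; activity in either direction scored relative to DMSO.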

[19] = molecular target: Heat shock factor protein 1 (Homo sapiens) (UniProt Q00613); test: ATG_HSE_CIS: Attagene CIS-FACTORIAL HepG2 Assay for human Heat Shock Transcription Factor 1 (HSE) (AID 2282953); conditions: HepG2 HSE cis-reporter, Attagene RNA transcription; actives raise or lower the signal
Sequence of Heat shock factor protein 1 (Homo sapiens) (Q00613 whole entry, looked up): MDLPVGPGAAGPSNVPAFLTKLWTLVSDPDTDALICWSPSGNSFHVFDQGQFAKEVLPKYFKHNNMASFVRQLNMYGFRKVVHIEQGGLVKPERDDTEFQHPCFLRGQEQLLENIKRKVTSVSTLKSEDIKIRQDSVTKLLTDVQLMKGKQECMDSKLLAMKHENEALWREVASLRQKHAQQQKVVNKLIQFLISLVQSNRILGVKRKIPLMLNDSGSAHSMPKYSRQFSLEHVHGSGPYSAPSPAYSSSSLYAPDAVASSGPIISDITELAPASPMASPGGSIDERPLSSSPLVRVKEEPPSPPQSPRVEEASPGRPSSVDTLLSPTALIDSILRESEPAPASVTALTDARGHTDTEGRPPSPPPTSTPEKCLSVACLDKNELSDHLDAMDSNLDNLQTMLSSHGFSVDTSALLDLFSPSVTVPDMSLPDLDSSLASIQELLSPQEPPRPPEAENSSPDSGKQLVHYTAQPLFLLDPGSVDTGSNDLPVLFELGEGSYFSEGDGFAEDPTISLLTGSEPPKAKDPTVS
How it was run: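 HepG2, transient MRTU transfection, cis-promoter reporters (endogenous TF activity). 24 h compound. RNA → oligo(dT) RT → PCR → 6-FAM primer extension → HpaI cut → CE. Bidirectional fit vs DMSO.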

[20] = ATG_MRE_CIS: Attagene CIS-FACTORIAL HepG2 Assay for human Metal Responsive Element (MRE) (AID 2282954); conditions: HepG2 MRE cis-reporter transcription, Attagene multiplex; actives raise or lower the signal
How it was run: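 Step one: transfect HepG2 with cis-regulated reporter units. Step two: dose 24 h. Step three: isolate RNA, RT-PCR, 6-FAM label, HpaI digest, capillary electrophoresis. Fit bidirectionally to DMSO.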

Measured: AC50

CCC(C)(c1ccc(O)cc1)c1ccc(O)cc1
inactive: [1] | [2] | [3] | [4] | [5] | [6] | [7] | [8] | [9] | [10] | [11] | [12] | [13] | [14] | [15]
active: [1] 43.5 µM | [3] 48.8 µM | [5] 53.8 µM | [8] 44.9 µM | [9] 60.5 µM | [10] 43 µM and 33.4 µM and 54.5 µM | [13] 75.9 nM and 26.2 µM | [14] 51.8 µM | [15] 1.17 µM

CCCCCCOC(=O)c1ccccc1C(=O)OCCCCCC
active: [16] 4.15 µM
not listed: [10] | [13]
inactive: all other assays above

Clc1ccc(C(c2ccccc2Cl)C(Cl)(Cl)Cl)cc1 (stereo not drawn)
active: [16] 874 nM [middle of 4 runs] | [6] 135 µM | [19] 50.7 µM and 94.6 µM | [20] 70.5 µM and 36.9 µM
inactive: [1] | [2] | [3] | [4] | [5] | [6] | [7] | [8] | [9] | [17] | [11] | [12] | [14] | [19] | [20] | [15]

O=C(O)C(F)(F)C(F)(F)C(F)(F)C(F)(F)C(F)(F)C(F)(F)C(F)(F)C(F)(F)F
inactive: [1] | [2] | [3] | [4] | [5] | [6] | [7] | [8] | [9] | [10] | [17] | [11] | [12] | [13] | [14] | [20]
active: [3] 150 µM and 50 µM | [13] 50 µM | [20] 210 µM and 50 µM

Oc1ccc(Cl)cc1Cl
active: [16] 75.9 µM
not listed: [18]
inactive: all other assays above

CCSC(=O)N(CC)C1CCCCC1
not listed: [15] | [16]
inactive: all other assays above
